Drawing on PubChem BioAssay, this text covers EGFP/DsRed ratio and EGFP object count for 39 compounds.

Values joined by “and” are separate entries in the source; they are usually repeats but may differ in a detail not shown here. Identical values can stand only once. Active and inactive are the calls of the source. How the calls were made is not given here.

In this assay the target is Cellular tumor antigen p53 (Homo sapiens) (UniProt P04637). In words: kinase inhibitors altering GFP-p53 stability in HPV16-positive cells, imaging, known kinase inhibitor set, EGFP/DsRed ratio (AID 1053116).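 Further: test concentration not given here; cells exposed to compounds for 24 h at 37 °C before reading.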 The following applies: stronger effect = higher value; EGFP object count: measured here: GFP-p53 positive objects count.
Cellular tumor antigen p53 (Homo sapiens), sequence (P04637 whole entry, looked up): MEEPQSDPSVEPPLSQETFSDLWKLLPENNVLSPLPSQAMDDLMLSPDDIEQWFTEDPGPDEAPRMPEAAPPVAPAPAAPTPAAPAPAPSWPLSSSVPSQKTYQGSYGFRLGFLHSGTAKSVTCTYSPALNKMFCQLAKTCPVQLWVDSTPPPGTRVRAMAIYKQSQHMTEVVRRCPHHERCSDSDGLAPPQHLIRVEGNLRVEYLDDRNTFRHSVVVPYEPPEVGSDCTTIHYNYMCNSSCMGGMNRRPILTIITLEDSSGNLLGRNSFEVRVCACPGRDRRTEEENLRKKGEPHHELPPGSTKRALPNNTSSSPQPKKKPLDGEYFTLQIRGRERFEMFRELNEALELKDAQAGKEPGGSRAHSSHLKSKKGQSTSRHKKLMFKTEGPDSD
As for `COc1ccc(Nc2ncc(-c3ccccc3)o2)cc1OC`, the EGFP/DsRed ratio is 0.0153 (inactive) and the EGFP object count was found to be 3.
For `Fc1ccc(-c2nc3n(c2-c2ccncc2)CCS3)cc1`, in that order: 0.154 (inactive) and 4.
For the compound `CCn1c(-c2nonc2N)nc2cnc(Oc3cccc(NC(=O)c4ccc(OCCN5CCOCC5)cc4)c3)cc21`, the EGFP object count came to 3 and the EGFP/DsRed ratio is 0.0358 (inactive).
As for `Cc1ccc(O)cc1Nc1ccnc2ccc(S(C)(=O)=O)cc12`, the EGFP object count was found to be 3 and the EGFP/DsRed ratio is 0.0595 (inactive).
On to `CN(C)c1cc2c(Nc3ccc4c(cnn4Cc4ccccc4)c3)ncnc2cn1`, for which the EGFP object count was found to be 3.5 and the EGFP/DsRed ratio was 0.0403 (inactive).
For `Cc1ccc2c(-c3ccnc(Nc4ccc5c(c4)OCCO5)n3)c(-c3ccc(C(F)(F)F)cc3)nn2n1`, in that order: 1.5 and 0.0121 (inactive).
For the compound `Cc1ccc(NC(=O)c2ccoc2)cc1-c1ccc(C(=O)NCC2CC2)cc1`, the EGFP/DsRed ratio is 0.0344 (inactive) and the EGFP object count turned out to be 2.
Turning to `O=C(Nc1n[nH]c2cc(-c3cc(F)ccc3F)ccc12)C1CC1`, the EGFP/DsRed ratio is 0.173 (inactive) and the EGFP object count turned out to be 4.
In the case of `NC(=O)c1ccc(-c2nc(-c3ccc4c(c3)OCO4)c(-c3ccccn3)[nH]2)cc1`, the EGFP/DsRed ratio was 0.161 (inactive) and the EGFP object count came to 5.5.
Consider `CN(C)c1cc2c(Nc3ccc4nc(Cc5ccccc5)[nH]c4c3)ncnc2cn1`, for which the EGFP object count is 3 and the EGFP/DsRed ratio is 0.0121 (inactive).
In the same order, the values of `Cc1ccc(C(=O)NC2CCC2)cc1-c1ccc(C(=O)NCC2CC2)cc1` are 2 and 0.0763 (inactive).
Consider `CCNC(=O)O[C@H]1CN[C@H](C#Cc2cc3ncnc(Nc4ccc(OCc5cccc(F)c5)c(Cl)c4)c3s2)C1`, for which the EGFP/DsRed ratio is 0.233 (inactive) and the EGFP object count came to 5.5.
As for `Cn1cc(C2=C(c3cn(CCCN)c4ccccc34)C(=O)NC2=O)c2ccccc21`, the EGFP object count worked out at 39 and the EGFP/DsRed ratio was 0.871 (inactive).
For `COc1cc2ncn(-c3cc(O[C@H](C)c4ccccc4Cl)c(C(N)=O)s3)c2cc1OC`, the EGFP/DsRed ratio was 0.108 (inactive) and the EGFP object count stood at 5.5.
`Clc1ccc(CNc2nccc(-c3cnn4ncccc34)n2)cc1`: the EGFP object count was found to be 1 and the EGFP/DsRed ratio is 0.0281 (inactive).
As to `CN1C(=O)C(c2c[nH]c3ccccc23)=C(c2c[nH]c3ccccc23)C1=O`, the EGFP object count came to 3 and the EGFP/DsRed ratio was 0.0517 (inactive).
As for `CCc1cccc(NC(=O)Nc2ccc(Oc3ccc4nc(NC(=O)OC)[nH]c4c3)cc2)c1`, the EGFP object count is 106 and the EGFP/DsRed ratio is 1.83 (active).
In the same order, the values of `O=C1NC(=O)C(c2c[nH]c3ccccc23)=C1c1c[nH]c2ccccc12` are 22.5 and 0.273 (inactive).
As to `COc1cc2ncn(-c3cc(OCc4ccccc4S(C)(=O)=O)c(C#N)s3)c2cc1OC`, the EGFP object count was found to be 7.5 and the EGFP/DsRed ratio is 0.318 (inactive).
In the same order, the values of `Cn1cc(/C=C2\C(=O)Nc3cccnc32)c2ccccc21` are 4 and 0.0768 (inactive).
In the same order, the values of `COc1cc(N2CCN(C(C)C)CC2)ccc1Nc1nc(Nc2ccc(F)cc2C(N)=O)c2cc[nH]c2n1` are 4 and 0.221 (inactive).
Turning to `NC(=O)c1ccc2c(-c3ccnc(NCCCO)n3)c(-c3ccc(F)cc3)nn2c1`, the EGFP/DsRed ratio is 0.0827 (inactive) and the EGFP object count worked out at 4.
`Fc1ccc(-c2ncn(C3CCNCC3)c2-c2ccnc(Oc3ccc4c(c3)OCO4)n2)cc1`: the EGFP object count came to 6.5 and the EGFP/DsRed ratio is 0.159 (inactive).
As to `Fc1cccc(COc2ccc(Nc3ncnc4sc(-c5ccco5)cc34)cc2Cl)c1`, the EGFP object count worked out at 4.5 and the EGFP/DsRed ratio was 0.122 (inactive).
With `Cc1ccc(O)cc1Nc1ccnc2cc(-c3ccccn3)ccc12`, the EGFP/DsRed ratio was 0.137 (inactive) and the EGFP object count worked out at 3.5.
For `COc1ccc(-c2coc3ncnc(N)c23)cc1`, in that order: 0.227 (inactive) and 4.
Consider `Cn1c(=O)c(Oc2ccc(F)cc2F)cc2cnc(NC3CCOCC3)nc21`, for which the EGFP object count worked out at 4 and the EGFP/DsRed ratio was 0.0482 (inactive).
In the same order, the values of `N#Cc1c(NC(=O)c2ccccc2F)sc2c1CCCC2` are 0 and 0 (inactive).
Consider `COc1ccc(-c2oc3ncnc(N)c3c2-c2ccc(NC(=O)Nc3cc(C(F)(F)F)ccc3F)cc2)cc1`, for which the EGFP/DsRed ratio is 0.0596 (inactive) and the EGFP object count was 6.
As for `CN(C)CCOc1ccc(-c2nc(-c3ccc4c(c3)CC/C4=N\O)c(-c3ccncc3)[nH]2)cc1`, the EGFP object count was found to be 9 and the EGFP/DsRed ratio was 0.212 (inactive).
On to `COc1ccc(COc2ccc(Cc3cnc(N)nc3N)cc2OC)cc1`, for which the EGFP object count amounted to 4.5 and the EGFP/DsRed ratio is 0.0511 (inactive).
On to `CS(=O)(=O)Nc1ccc(-c2ccc3c(NC(=O)C4CC4)n[nH]c3c2)cc1`, for which the EGFP/DsRed ratio is 0.0815 (inactive) and the EGFP object count was determined as 3.
Consider `Cn1cc(C2=C(c3c4n(c5ccccc35)CCC(CN)C4)C(=O)NC2=O)c2ccccc21` (stereo not drawn), for which the EGFP/DsRed ratio is 0.0193 (inactive) and the EGFP object count came to 2.
As to `Cn1cc(C2=C(c3cn(CCCSC(=N)N)c4ccccc34)C(=O)NC2=O)c2ccccc21`, the EGFP object count was determined as 1 and the EGFP/DsRed ratio was 0.00598 (inactive).
With `Fc1ccc(-c2c(-c3ccncc3)nc3n2CCS3)cc1`, the EGFP object count came to 1.5 and the EGFP/DsRed ratio is 0.0335 (inactive).
On to `Cc1cc(O)cc(C)c1/C=C/c1cncc(C(=O)N(C)C)c1`, for which the EGFP/DsRed ratio is 0.177 (inactive) and the EGFP object count turned out to be 4.5.
Turning to `CS(=O)(=O)CCNCc1nc(-c2ccc3ncnc(Nc4ccc(F)c(Cl)c4)c3c2)cs1`, the EGFP/DsRed ratio is 0.211 (inactive) and the EGFP object count was determined as 6.5.
In the case of `Nc1ncnc2occ(-c3ccc(NC(=O)Nc4cc(C(F)(F)F)ccc4F)cc3)c12`, the EGFP/DsRed ratio is 0.017 (inactive) and 0.0224 (inactive); the EGFP object count was 2 and 1.
With `Nc1nccc(-c2c(-c3ccc(F)cc3)ncn2C2CCNCC2)n1`, the EGFP/DsRed ratio was 0.0782 (inactive) and 0.0295 (inactive); the EGFP object count is 12.5 and 3.
